Laboratory results published in PubChem BioAssay AID1224860 (National Center for Advancing Translational Sciences (NCATS), 2016).
Records with an inconclusive call do not appear. Values without a mark were called inactive. Activity calls are given as the source filed them. The call rests on the fitted dose curve; in most records, active means well fitted cell-killing curve with a large enough effect; inconclusive means small, poorly fitted or top-dose-only effect; inactive means flat fitted curve, though single readings scatter.

Assay: Compound cytotoxicity measured by an ATP content assay as a counter-screen for lead compounds in human iPSC derived neural progenitor cells (hNPCs)
Conditions: human iPSC-derived NPC viability, ATP luminescence; series mostly up to 46.1 µM; activity, negative = cytotoxicity: at the top concentration
Experimental: National Center for Advancing Translational Sciences [NCATS] Johns Hopkins University School of Medicine Florida State University Assay Overview: Many compounds can cause cytotoxicity at high compound concentrations. […] The compound cytotoxicity may also cause side effects or toxicity in human. Thus, the compound cytotoxicity needs to be measured in each cell type and each compound incubation time - same as these in the compound screening assay. The compound cytotoxicity can be measured by cell viability assays such as the ATP content assay. We use an ATP content assay kit for cell viability measurement. It measures ATP content (level) in human iPSC derived neural progenitor cells (hNPCs) using a luminescence readout that is proportional to viable cell numbers. Decrease in the luminescence signal after the compound treatment indicates reduced cell viability and cell death caused by compound treatment.
Assay Protocol Summary: The medium for hNPCs consists of DMEM/F12, N2 supplement (ThermoFisher, Cat.# 17502048), NEAA (ThermoFisher, Cat. # 11140050), 2 ug/ml heparin, 2 uM cyclopamine, and B27 (ThermoFisher, Cat. # 17504044). The ATP content assay kit (PerkinElmer, Cat.# 6016731) was used to determine cell viability. The reagent was reconstituted and prepared as described by the manufacturer. Cells were seeded in 384- or 1536-well assay plates and cultured at 37 C with 5% CO2 for 16 to 20 hours. The typical cell seeding density in the 1536-well plate assay is 350 cells/well in 3 ul medium for hNPCs in the tissue cultured treated/PDL coated plates. Compounds were added to cells and incubated for a specific time such as 6, 24, or 72 hours before addition of the reagent mixture of the ATP content assay kit at 1:1 ratio. After incubation at room temperature for 10 minutes, the luminescence intensity in assay plates was measured using a ViewLux plate reader (PerkinElmer). […] The percentage inhibitions of the decreased cell viability by small molecules were then calculated that indicate compound cytotoxicity.

With S=C(SSC(=S)N1CCCCC1)N1CCCCC1 the Potency was 245 nM (active).
In the case of O=c1c2ccccc2[se]n1-c1ccccc1, the Potency is reported as 12300 nM (active).
In the case of Cc1ccc([N+](=O)[O-])[c]2c1[O][Hg]2, the Potency is reported as 869 nM (active).

Going from O=C1C=CC[C@@H]2[C@H]3CCCN4CCC[C@@H](CN12)[C@@H]34 to O=C1CCC[C@@H]2[C@H]3CCCN4CCC[C@@H](CN12)[C@@H]34, the “activity, negative = cytotoxicity” value falls from 4.73% to -6.59%.

Going from CC(O)CN1CCN(CC(=O)[O-])CCN(CC(=O)[O-])CCN(CC(=O)[O-])CC1.[Gd+3] (stereo not drawn) to COC1(CS(=O)c2ccccc2)CCN(CCc2c[nH]c3ccc(F)cc23)CC1 (stereo not drawn), the “activity, negative = cytotoxicity” value falls from 5.47% to 0.672%.

Going from Oc1ccc([C@H]2CNCc3c2ccc(O)c3O)cc1O to CC(C)N[C@@H]1CCn2c(=O)[nH]c3cccc(c32)[C@@H]1O, the “activity, negative = cytotoxicity” value rises from -5.13% to -2.56%.

Compared with CC(C)[N+](C)(CCC(C(N)=O)(c1ccccc1)c1ccccc1)C(C)C, CN1CC[C@@]2(C)c3cc(OC(=O)Nc4ccccc4)ccc3N(C)[C@@H]12 is lower in “activity, negative = cytotoxicity” value: 1.39% for the first, -15.7% for the second.

Going from COP(=S)(OC)SCN1C(=O)c2ccccc2C1=O to CC(C)[C@H]1C(=O)N[C@H](CO)Cc2c[nH]c3cccc(c23)N1C, the “activity, negative = cytotoxicity” value rises from -12.2% to -7.67%.
